In all, about 5,500 compounds went through this assay and about 2,000 (36%) were called active. Inconclusive results (about 18%) are left out. No stated cut-off is given here; in the data, active means normalized growth mostly below about 0.91 (no sharp cut-off); inconclusive means no clear call, values can overlap the other calls; inactive means mostly above about 0.92. The list shows a part of the results.
Assay: chemical genetic growth profiling, strain panel (AID 1159580);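 further: tested at 20 µM; growth read once vehicle control cultures reached saturation at 30 °C; 1 = growth at the plate median or of vehicle wells; lower values mean less growth of the strain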
Conditions: growth OD
[1] = S. cerevisiae deletion strains, locus YDR150W, strain NUM1, active compounds read low
[2] = S. cerevisiae deletion strains, locus YGR078C, strain PAC10, active compounds read low
[3] = S. cerevisiae deletion strains, locus YHR030C, strain SLT2, active compounds read low
[4] = S. cerevisiae deletion strains, locus YMR263W, strain SAP30, active compounds read low
[5] = S. cerevisiae deletion strains, locus YNL322C, strain KRE1, active compounds read low
[6] = S. cerevisiae deletion strains, locus YPL055C, strain LGE1, active compounds read low
[7] = S. cerevisiae deletion strains, locus YPL241C, strain CIN2, active compounds read low
[8] = S. cerevisiae deletion strains, locus YHR079C, strain IRE1, active compounds read low
[9] = S. cerevisiae deletion strains, locus YJL095W, strain BCK1, active compounds read low
[10] = S. cerevisiae deletion strains, locus YJR066W, strain TOR1, active compounds read low
[11] = S. cerevisiae deletion strains, locus YLR113W, strain HOG1, active compounds read low
[12] = S. cerevisiae deletion strains, locus YOR231W, strain MKK1, active compounds read low
[13] = S. cerevisiae deletion strains, locus YPL256C, strain CLN2, active compounds read low
[14] = S. cerevisiae deletion strains, locus YAL040C, strain CLN3, active compounds read low
[15] = S. cerevisiae deletion strains, locus YCL061C, strain MRC1 (second series), active compounds read low
[16] = S. cerevisiae deletion strains, locus YDR363W, strain ESC2, active compounds read low
[17] = S. cerevisiae deletion strains, locus YER002W, strain NOP16, active compounds read low
[18] = S. cerevisiae deletion strains, locus YNL175C, strain NOP13, active compounds read low
[19] = S. cerevisiae deletion strains, locus YNL197C, strain WHI3, active compounds read low
[20] = S. cerevisiae deletion strains, locus YNL224C, strain SQS1, active compounds read low
[21] = S. cerevisiae deletion strains, locus YOR083W, strain WHI5 (second series), active compounds read low

Measured: normalized growth

CCCCOc1ccc(C(=O)CCC(=O)O)cc1
active: S. cerevisiae deletion strains, locus YBR229C, strain ROT2, active compounds read low 0.915 | S. cerevisiae deletion strains, locus YDL101C, strain DUN1, active compounds read low 0.886 | S. cerevisiae deletion strains, locus YJR043C, strain POL32, active compounds read low 0.879 | S. cerevisiae deletion strains, locus YNL153C, strain GIM3, active compounds read low 0.904
inactive: S. cerevisiae deletion strains, locus YAL013W, strain DEP1, active compounds read low 0.977 | S. cerevisiae deletion strains, locus YCL061C, strain MRC1, active compounds read low 0.936 | S. cerevisiae deletion strains, locus YDL134C, strain PPH21, active compounds read low 1.04 | [1] 0.934 | S. cerevisiae deletion strains, locus YEL061C, strain CIN8, active compounds read low 1 | [2] 0.939 | [3] 0.997 | S. cerevisiae deletion strains, locus YHR087W, strain rtc3, active compounds read low 0.982 | S. cerevisiae deletion strains, locus YJR075W, strain HOC1, active compounds read low 0.931 | S. cerevisiae deletion strains, locus YKL190W, strain CNB1, active compounds read low 1.02 | S. cerevisiae deletion strains, locus YLR039C, strain RIC1, active compounds read low 0.945 | S. cerevisiae deletion strains, locus YLR058C, strain SHM2 (second series), active compounds read low 1.01 | S. cerevisiae deletion strains, locus YLR085C, strain ARP6, active compounds read low 0.985 | S. cerevisiae deletion strains, locus YLR262C, strain YPT6, active compounds read low 0.946 | S. cerevisiae deletion strains, locus YML094W, strain GIM5, active compounds read low 1.01 | S. cerevisiae deletion strains, locus YMR219W, strain ESC1, active compounds read low 0.983 | [4] 0.969 | S. cerevisiae deletion strains, locus YNL298W, strain CLA4 (second series), active compounds read low 1.01 | [5] 1.01 | S. cerevisiae deletion strains, locus YNR030W, strain Alg12, active compounds read low 0.982 | S. cerevisiae deletion strains, locus YOL006C, strain TOP1, active compounds read low 1.05 | [6] 0.909 | [7] 1.01 | S. cerevisiae deletion strains, locus YPR135W, strain CTF4, active compounds read low 1.03 | S. cerevisiae strains, strain wild type, active compounds read low 1.03

COc1cc(OC)c(C(=O)CCCN2CCCC2)c(OC)c1
inactive: [3] 1.07 | [8] 1.04 | [9] 1.03 | [10] 0.973 | [11] 1.01 | S. cerevisiae deletion strains, locus YNL183C, strain NPR1, active compounds read low 0.973 | [12] 1.03 | [13] 1.05

CCCc1c(OCCCOc2ccc(OCC(=O)O)cc2)ccc(C(C)=O)c1O
inactive: [14] 0.942 | [15] 0.999 | [1] 0.997 | [16] 1.01 | [17] 1.04 | [4] 1.01 | [18] 0.98 | [19] 0.987 | [20] 0.963 | [5] 1.01 | [21] 0.914 | [7] 1

O=C(OCCN1CCCCC1)c1c[nH]c2ccccc12
inactive: [14] 1 | [15] 1.01 | [16] 0.997 | [17] 1.02 | [2] 1.02 | S. cerevisiae deletion strains, locus YGR229C, strain SMI1, active compounds read low 0.999 | [4] 0.999 | S. cerevisiae deletion strains, locus YMR307W, strain GAS1, active compounds read low 1.01 | S. cerevisiae deletion strains, locus YNL128W, strain TEP1, active compounds read low 1.01 | [18] 1.01 | [19] 1 | [20] 0.994 | [21] 1 | [6] 0.997

O=C(CCN1CCCCC1)c1ccc(-c2ccccc2)cc1
active: S. cerevisiae deletion strains, locus YGR092W, strain DBF2, active compounds read low 0.193 | [3] 0.567 | S. cerevisiae deletion strains, locus YHR205W, strain SCH9, active compounds read low 0.471 | S. cerevisiae deletion strains, locus YKL048C, strain ELM1, active compounds read low 0.699 | S. cerevisiae deletion strains, locus YKL101W, strain HSL1, active compounds read low 0.454 | [11] 0.642 | S. cerevisiae deletion strains, locus YNL307C, strain MCK1 (second series), active compounds read low 0.246 | [13] 0.684
inactive: S. cerevisiae deletion strains, locus YAR019C, strain CDC15, active compounds read low 0.97 | S. cerevisiae deletion strains, locus YBL105C, strain PKC1, active compounds read low 0.975 | S. cerevisiae deletion strains, locus YBR135W, strain CKS1, active compounds read low 0.984 | S. cerevisiae deletion strains, locus YBR136W, strain MEC1, active compounds read low 0.981 | S. cerevisiae deletion strains, locus YBR160W, strain CDC28, active compounds read low 0.987 | S. cerevisiae deletion strains, locus YDL017W, strain CDC7, active compounds read low 0.982 | S. cerevisiae deletion strains, locus YDL028C, strain MPS1, active compounds read low 0.984 | S. cerevisiae deletion strains, locus YDL108W, strain KIN28, active compounds read low 0.979 | S. cerevisiae deletion strains, locus YDL132W, strain cdc53, active compounds read low 0.977 | S. cerevisiae deletion strains, locus YDL214C, strain PRR2, active compounds read low 0.909 | S. cerevisiae deletion strains, locus YDR052C, strain DBF4, active compounds read low 0.977 | S. cerevisiae deletion strains, locus YDR054C, strain cdc34, active compounds read low 0.966 | S. cerevisiae deletion strains, locus YDR226W, strain ADK1, active compounds read low 0.983 | S. cerevisiae deletion strains, locus YDR477W, strain SNF1, active compounds read low 0.785 | S. cerevisiae deletion strains, locus YER123W, strain YCK3, active compounds read low 0.892 | S. cerevisiae deletion strains, locus YER133W, strain GLC7, active compounds read low 0.961 | S. cerevisiae deletion strains, locus YFL009W, strain cdc4, active compounds read low 0.98 | S. cerevisiae deletion strains, locus YFL029C, strain CAK1, active compounds read low 0.978 | S. cerevisiae deletion strains, locus YFR003C, strain YPI1, active compounds read low 0.979 | S. cerevisiae deletion strains, locus YFR019W, strain FAB1, active compounds read low 0.961 | S. cerevisiae deletion strains, locus YFR028C, strain CDC14, active compounds read low 0.976 | S. cerevisiae deletion strains, locus YGR040W, strain KSS1, active compounds read low 0.839 | S. cerevisiae deletion strains, locus YGR052W, strain FMP48, active compounds read low 0.625 | [8] 0.691 | S. cerevisiae deletion strains, locus YHR082C, strain KSP1, active compounds read low 0.811 | S. cerevisiae deletion strains, locus YIL147C, strain SLN1, active compounds read low 0.977 | [9] 0.689 | S. cerevisiae deletion strains, locus YJL128C, strain PBS2, active compounds read low 0.866 | S. cerevisiae deletion strains, locus YJL157C, strain FAR1, active compounds read low 0.925 | S. cerevisiae deletion strains, locus YJR016C, strain ILV3, active compounds read low 0.98 | S. cerevisiae deletion strains, locus YJR066W, strain TOR1 (second series), active compounds read low 0.898 | [10] 0.733 | S. cerevisiae deletion strains, locus YKL067W, strain YNK1, active compounds read low 0.93 | S. cerevisiae deletion strains, locus YKL193C, strain SDS22, active compounds read low 0.976 | S. cerevisiae deletion strains, locus YLR133W, strain CKI1, active compounds read low 0.908 | S. cerevisiae deletion strains, locus YLR403W, strain SFP1, active compounds read low 0.755 | S. cerevisiae deletion strains, locus YML070W, strain DAK1, active compounds read low 0.909 | S. cerevisiae deletion strains, locus YMR001C, strain CDC5, active compounds read low 0.972 | S. cerevisiae deletion strains, locus YMR205C, strain PFK2 (second series), active compounds read low 0.941 | S. cerevisiae deletion strains, locus YMR277W, strain FCP1, active compounds read low 0.974 | S. cerevisiae deletion strains, locus YNL006W, strain LST8, active compounds read low 0.983 | S. cerevisiae deletion strains, locus YNL020C, strain ARK1, active compounds read low 0.822 | S. cerevisiae deletion strains, locus YNL161W, strain CBK1, active compounds read low 0.991 | S. cerevisiae deletion strains, locus YNL207W, strain RIO2, active compounds read low 0.971 | S. cerevisiae deletion strains, locus YNL222W, strain SSU72, active compounds read low 0.977 | S. cerevisiae deletion strains, locus YOL078W, strain AVO1, active compounds read low 0.98 | S. cerevisiae deletion strains, locus YOL136C, strain PFK27, active compounds read low 0.896 | S. cerevisiae deletion strains, locus YOR061W, strain CKA2, active compounds read low 0.805 | S. cerevisiae deletion strains, locus YOR119C, strain RIO1, active compounds read low 0.757 | [12] 0.782 | S. cerevisiae deletion strains, locus YOR329C, strain SCD5, active compounds read low 0.976 | S. cerevisiae deletion strains, locus YPL031C, strain PHO85, active compounds read low 0.79 | S. cerevisiae deletion strains, locus YPL153C, strain RAD53, active compounds read low 0.872 | S. cerevisiae deletion strains, locus YPL204W, strain HRR25, active compounds read low 0.889 | S. cerevisiae deletion strains, locus YPL209C, strain IPL1, active compounds read low 0.981 | S. cerevisiae deletion strains, locus YPR025C, strain CCL1, active compounds read low 0.982 | S. cerevisiae deletion strains, locus YPR106W, strain ISR1, active compounds read low 0.989 | S. cerevisiae deletion strains, locus YPR111W, strain DBF20, active compounds read low 0.97 | S. cerevisiae deletion strains, strain NNK1, active compounds read low 0.966 | S. cerevisiae deletion strains, strain TSCII, active compounds read low 0.97
